Experimental data from PubChem BioAssay AID463254 (National Center for Advancing Translational Sciences (NCATS), 2010).
Among all 330,000 compounds or so, about 40 (0.01%) were called active. The sample holds actives, similar compounds and a random draw of the others, so the mix is not that of the screen. Unmarked numbers belong to inactive results. Calls follow the shape of the dose curve; as a rule, active = well fitted inhibition curve with a large enough effect; inconclusive = small, poorly fitted or top-dose-only effect, or effect the other way; inactive = flat fitted curve, though single readings scatter.

biological target: Ubiquitin carboxyl-terminal hydrolase 2 (Homo sapiens) (UniProt O75604); experiment: qHTS Assay for Inhibitors of Ubiquitin-specific Protease USP2a Using CHOP2 as the Reporter; details: USP2 core, Ub-CHOP2 coupled fluorogenic reporter, 485/531; series mostly up to 38.3 µM; activity change, negative = inhibition: at the top concentration;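 as to activity change, negative = inhibition: plate controls were DMSO wells for no effect and full inhibition by NEM control for full effect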
Method in brief: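 USP2 core (10nM final) preincubated 30min RT with compound in 20mM Tris-HCl pH 8.0, 2mM CaCl2, 2mM beta-mercaptoethanol, 0.05% CHAPS; 25nM Ub-CHOP2 plus 25nM reporter substrate added, fluorescence (Ex485/Em531) read after 60min.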
Potency is read from the fitted curve at half-maximal effect.

Chain of Ubiquitin carboxyl-terminal hydrolase 2 (Homo sapiens) (O75604 whole entry, looked up): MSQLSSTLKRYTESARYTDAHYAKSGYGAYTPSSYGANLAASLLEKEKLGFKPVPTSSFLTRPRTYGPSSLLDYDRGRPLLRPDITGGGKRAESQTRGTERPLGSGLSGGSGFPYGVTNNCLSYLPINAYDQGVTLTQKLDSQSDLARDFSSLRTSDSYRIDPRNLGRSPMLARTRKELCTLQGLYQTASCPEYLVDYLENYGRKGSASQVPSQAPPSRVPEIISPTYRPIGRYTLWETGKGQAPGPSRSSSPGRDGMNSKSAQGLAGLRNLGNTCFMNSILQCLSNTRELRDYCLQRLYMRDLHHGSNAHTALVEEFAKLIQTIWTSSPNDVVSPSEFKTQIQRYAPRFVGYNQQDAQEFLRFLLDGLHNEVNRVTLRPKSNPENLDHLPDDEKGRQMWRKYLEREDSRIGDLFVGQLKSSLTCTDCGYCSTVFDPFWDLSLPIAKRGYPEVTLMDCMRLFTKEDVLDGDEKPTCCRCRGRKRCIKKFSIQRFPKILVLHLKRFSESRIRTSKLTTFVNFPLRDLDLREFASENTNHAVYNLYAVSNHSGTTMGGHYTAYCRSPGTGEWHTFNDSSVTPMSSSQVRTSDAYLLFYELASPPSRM

Structure (SMILES)	activity change, negative = inhibition [%]	Potency
Cc1nc(NC2=NC(C(=O)Nc3ccc(Cl)cc3)CC(=O)N2)nc2ccccc12 (configuration not stated)	0.0715	
CCC(C)NC(=O)C1CCC(=O)N1Cc1ccc(C)cc1 (configuration not stated)	0.93	
O=[N+]([O-])c1cc([N+](=O)[O-])c2cccnc2c1O	-3.58	
O=C(COC(=O)c1cccc(Cl)c1)NC1CCCCCCC1	0.694	
NS(=O)(=O)c1ccc(NC(=S)NC(=O)c2cccnc2)cc1	0.624	
CC(=O)N[C@@H](C)C(=O)N1CCC(n2nccc2NC(=O)CCCc2ccccc2)CC1	0.0805	
COc1ccccc1/C=C/C(=O)OCC(=O)NC1CCCCCC1	-1.68	
Cc1cc(-c2n[nH]c(=S)n2/N=C/C(Br)=C/c2ccccc2)n[nH]1	0.983	
COc1ccccc1CNC(=O)CCCNS(=O)(=O)c1cccc2nsnc12	1.54	
Cc1ccc(C)c(CSc2nc(-c3ccco3)nc3c2c(=O)n(C)c(=O)n3C)c1	-0.717	
CCOc1ncccc1C(=O)NNC(=O)c1cccc(S(=O)(=O)Nc2ccccc2OC)c1	-1.34	
COc1ccccc1/C=C/CN1CCC(CO)(Cc2ccccc2)CC1	1.37	
CCN(CC)C(=O)CSc1nnc(-c2ccc(S(=O)(=O)NCc3ccccc3Cl)cc2)o1	-3.22	
CCCC(C)C(=O)NCc1ccncc1 (configuration not stated)	-0.731	
CS(=O)(=O)c1ccc(-c2nnn(CC(=O)Nc3ccc4c(c3)OCCO4)n2)cc1	-0.705	
Cc1cccc(NC(=O)N(Cc2cc3cc(C)cc(C)c3[nH]c2=O)CC2COCCO2)c1 (configuration not stated)	1.92	
C[C@@]12C(=O)N(c3cccc(Br)c3)C(=O)N1[C@H](c1ccc(Cl)cc1)[C@@H]1C(=O)N(C3CCCCC3)C(=O)[C@@H]12	3.37	
CSc1ncc(C(=O)Nc2ccc(C)cc2C)c(C)n1	1.33	
COc1ccc(C(c2nnnn2C2CCCCC2)N2CCN(c3ccccc3F)CC2)cc1 (configuration not stated)	-0.313	

Structure (SMILES)	activity change, negative = inhibition [%]	Potency
C#CCOCCOCCOCCNc1nc(N2CCN(C(=O)CCCCCCCCCCNC(=O)[C@H]([C@@H](C)CC)n3cc(CCCCN=C(N)N)nn3)CC2)nc(N2CCN(C(=O)CCCCCCCCCCNC(=O)[C@H](CO)n3cc(CCCSC)nn3)CC2)n1		6.31 µM (active)
O=C1C2C3C=CC(C3)C2C(=O)N1c1ccc(S(=O)(=O)Nc2nccs2)cc1 (configuration not stated)	-2.11	
Cc1ccc(NC(=O)N2CCC(O)(c3cccnc3)CC2)cc1	0.367	
CC(C)Cc1nn2c(=O)cc(O)nc2s1	2.15	
COc1ccccc1-n1c(C)nc2cc(C(=O)NCc3ccc4c(c3)OCO4)ccc21	-4.97	
Cn1c(=O)c2cc(S(=O)(=O)NCCC(=O)Nc3ccc(F)cc3F)ccc2n(C)c1=O	4.64	
COc1cccc(CC2(CO)CCN(Cc3cnc(-c4cccc(C)c4)nc3)CC2)c1	4.24	
CC1(C)CC(=O)c2cc(OCC(=O)NCC3CCCO3)ccc2O1 (configuration not stated)	0.36	
Cc1nc2nc(COc3ccccc3)[nH]n2c(=O)c1C	1.56	
O=C(COC(=O)c1ccc(F)cc1F)Nc1ncccn1	0.688	
Cc1c(C)c(C)c(S(=O)(=O)NCCc2ccccn2)c(C)c1C	2.74	
Cc1c(-c2nn(C)c(=O)c3ccccc23)oc2ccc(F)cc2c1=O	0.493	
COc1cc(OC)cc(C(=O)N[C@H](C(=O)OCC(=O)NC(C)c2ccccc2)C(C)C)c1 (some centres not stated)	0.189	
COc1cccc(CNS(=O)(=O)c2csc(C(N)=O)c2)c1	3.56	
CN(CCO)c1ccc(/C=N/Nc2nncc3ccccc23)cc1	4.48	
CCn1c(SC(C)C(=O)Nc2ccc(N3CCOCC3)cc2)nnc1-c1ccco1 (configuration not stated)	-0.0305	
COc1ccc(NC(=O)CN(C)C(=O)c2cccc(S(=O)(=O)N3CCN(c4ccccc4)CC3)c2)cc1	-0.433	
COc1cc(C)c(S(=O)(=O)N2CCOCC2)c(C)c1C	-0.633	
Cc1cc(C)c(S(=O)(=O)N2CCOCC2)cc1C	1.87	

Structure (SMILES)	activity change, negative = inhibition [%]	Potency
Cc1cccc(OCC(O)CN2CCN(CCN3C(=O)c4cccc5cccc(c45)C3=O)CC2)c1C (configuration not stated)	10.9	
CCN(CC)C(=O)CSC(Nc1cccc(F)c1)=C(C#N)C#N	-1.62	
COc1cc2c(C(=O)N3CCN(C)CC3)c(CSc3ccccc3)n(C)c2cc1Br	-0.599	
CCCOc1ccc(CN(CCO)CCO)cc1C(=O)OC	-0.629	
C#CCOCCOCCOCCNc1nc(N2CCN(C(=O)CCCCCCCCCCNC(=O)Cn3cc(CCCCCN)nn3)CC2)nc(N2CCN(C(=O)CCCCCCCCCCNC(=O)[C@H](CO)n3cc(CCCSC)nn3)CC2)n1	-26.9	
COc1ccc2c(c1OC)C(=O)c1ccccc1C2=O	3.96	
O=C(Nc1cc(N2CCOCC2)ncn1)NC1(C(F)(F)F)Oc2ccc(Cl)cc2O1 (configuration not stated)	-0.0506	
N#CCC(=O)Nc1ccc(C(=O)OCC(=O)Nc2sc3c(c2C#N)CCCC3)cc1	0.193	
C#CCOCCOCCOCCNc1nc(N2CCN(C(=O)CCCCCCCCCCNC(=O)[C@H](CCCCN)n3cc(C)nn3)CC2)nc(N2CCN(C(=O)CCCCCCCCCCNC(=O)[C@H](CO)n3cc(CCCSC)nn3)CC2)n1	-8.88	
CCOc1ccc(NC(=O)CCNC(=O)c2ccc(Br)cc2)cc1	1.18	
CN(C(=O)CCn1c(=S)oc2ccccc21)C1CCCCC1	-0.0558	
CC(=O)O[C@H]1CC[C@@]2(C)[C@@H](CC[C@@H]3[C@@H]2CC[C@]2(C)[C@@H](C(C)(C)O)C[C@@H]32)C1	-0.0227	
O=C(Cc1csc(Nc2nc(=S)[nH]c3ccccc23)n1)NCCCN1CCN(c2cccc(Cl)c2)CC1	1.93	
Cc1nc(SC(C)C)[nH]c(=O)c1Cc1ccccc1	-0.906	
CCC(C)N1CC(=O)N2Cc3[nH]c4ccccc4c3C[C@H]2C1=O (some centres not stated)	0.217	
CC(=O)c1ccc(NC(=O)C2CCCN2S(=O)(=O)c2cccs2)cc1 (configuration not stated)	-0.28	
Cc1ccc(CNC(=O)Cn2c(=O)c3sccc3n(Cc3cccc([N+](=O)[O-])c3)c2=O)cc1	-0.534	
CC(C)C1N=C2c3ccccc3N=C(SCC(=O)c3ccc(O)c(O)c3)N2C1=O (configuration not stated)	-4.68	
C[C@@H]1C[C@@H]2O[C@H]2/C=C\C=C\C(=O)Cc2c(Cl)c(O)cc(O)c2C(=O)O1	1.29	
